# Data taken from PubChem BioAssay AID686978 (National Center for Advancing Translational Sciences (NCATS), 2013).
# Out of some 420,000 compounds screened, about 64,000 (15%) were called active. Inconclusive results (about 27%) are left out. A selection follows. Unmarked numbers belong to inactive results. Calls follow the shape of the dose curve; as a rule, active = well fitted inhibition curve with a large enough effect; inconclusive = small, poorly fitted or top-dose-only effect; inactive = flat fitted curve, though single readings scatter.
# Experiment: qHTS for Inhibitors of human tyrosyl-DNA phosphodiesterase 1 (TDP1): qHTS in cells in absence of CPT; also: nearly all actives have a fitted effect of over 55% in size
# Settings: DT40 Tdp1-/- hTDP1 cells, no CPT, ATP luminescence, 48 h; activity change, negative = growth inhibition: at 46.2 µM (top of the series)
# Outline: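 Growth kinetics read by CellTiter-Glo luminescence after ≥48 hr at 37 °C. Cells: DT40 Tdp1-/- stably carrying human TDP1, 400 per well, compound exposure in the absence of CPT (DMSO vehicle).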
# % is scaled to controls: 0 for no effect and ±100 for the full control effect; potency is read from the fitted curve at half-maximal effect.
Compound,"activity change, negative = growth inhibition [%]",Potency
O=C(NC1CCN(Cc2ccccc2)CC1)c1cc(Br)c(Br)[nH]1,–,16.4 µM (active)
CC1=C(C(=O)OCC(C)C)C(c2ccc(OCc3ccccc3)cc2)N2C(=O)CCSC2=N1 (configuration not stated),–,16.4 µM (active)
O=C(NC1CC(=O)N(c2ccc(F)cc2)C1)C1CCCCC1 (configuration not stated),-0.378,–
Cc1ccc(NC(=O)CSc2nnc(-c3cnccn3)n2Cc2ccco2)cc1C,-12.6,–
CC(C)(C)c1ccc(S(=O)(=O)NC(=O)C2(C)CCN2C(=O)CC2CC2)cc1 (configuration not stated),-2.27,–
Cc1ccc(S(=O)(=O)N(Cc2cc3ccccc3[nH]c2=O)CC2CCCO2)cc1 (configuration not stated),-12.1,–
C(#CCN1CCOCC1)CCCN1CCOCC1,-4.04,–
O=C(c1ccc(Oc2ccc(Cl)cc2)c([N+](=O)[O-])c1)N1CCCC1,–,14.6 µM (active)
CCN(CC)S(=O)(=O)c1ccc(NC(=O)CN(c2cccc(F)c2)S(C)(=O)=O)cc1,-17.4,–
CC1CCCN(S(=O)(=O)c2ccc(C(=O)Nc3nnc(-c4ccncc4)o3)cc2)C1 (configuration not stated),–,10.3 µM (active)
Cc1cc2ccccc2n1CCNC(=O)c1ccc(F)cc1,–,18.4 µM (active)
COc1ccccc1NC(=O)C1=C(C)Nc2ncnn2C1c1sccc1C (configuration not stated),-1.49,–
O=C(Nc1cccc2cccnc12)c1cccc(Cl)c1,-25.7,–
Cc1nnc(SC(C)C(=O)c2c[nH]c3ccccc23)n1C1CC1 (configuration not stated),-23.9,–
Cc1ccc(Cl)cc1NC(=O)COC(=O)C1CCCCC1,-4.84,–
O=C(Nc1ccccc1)Nc1nnc(COc2ccccc2F)s1,–,10.3 µM (active)
N#CC1=C(N)N(c2ccccc2)C2=C(C(=O)CCC2)C1c1ccccc1 (configuration not stated),-9.89,–
CCOC(=O)CSc1nnc(CNC(=O)c2cccs2)n1-c1cc(OC)ccc1OC,0.211,–
CC[C@]12c3[nH]c4cc(CCC(=O)N(C)C)ccc4c3CCN1C(=O)[C@@H](CC(=O)NCCCN(C)C)C[C@@H]2C(=O)N1CCN(C(=O)c2ccco2)CC1,-4.3,–
COC(=O)c1ccc(COc2ccc(/C=C/C(=O)c3ccc(OC)c(CSCC(=O)O)c3)cc2OC)cc1,-10.6,–
C/C(=N\NC(=O)c1cccc([N+](=O)[O-])c1)c1cccnc1,9.04,–
O=C(CO/N=C/c1ccccc1OC(F)F)NC1CCCC1,-17.2,–
CCOCCCN1C(=O)CN(C2CCCCC2)C(=O)C1c1ccc(OCC)c(OC)c1 (configuration not stated),-15.8,–
COc1ccc(N(Cc2ccccc2)S(=O)(=O)c2cccc(C(=O)O)c2)cc1,2.71,–
C=CCC1=C/C(=C\c2c(N)n3nc(CC(=O)N4CCOCC4)sc3nc2=O)C=C(OC)C1=O,15.1,–
CCN1CCN(CCNC(=O)c2ccc3c(c2)NC(=O)/C(=C\c2cccc(Cl)c2)S3)CC1,–,16.4 µM (active)

Compound,"activity change, negative = growth inhibition [%]",Potency
CCCn1c(NCc2ccc(N(CC)CC)cc2)nc2ccccc21,–,8.2 µM (active)
O=C(CCC(=O)c1cccs1)Nc1nc2ccccc2s1,-1.45,–
O=C(O)c1cnn2c(C(F)(F)F)cc(-c3ccccc3)nc12,-14.2,–
Cc1nn(Cc2ccc(Cl)cc2)c(Cl)c1/C=N/NC(=O)c1cccnc1,-21.6,–
CCOC(=O)N1CCN(C(=O)c2cn(C)c3ccc(S(=O)(=O)N(CC)CC)cc3c2=O)CC1,11.6,–
O=C(CSc1nc2ccccc2nc1Cc1ccccc1)N1CCCCC1,–,18.4 µM (active)
O=C(Nc1ccc(CN2CCOCC2)cc1)c1cc(Cl)ccc1Cl,-0.347,–
Cn1cnc([N+](=O)[O-])c1Nc1ccccc1O,-17.2,–
Cc1ccc(C(=O)NC(=S)Nc2ccccc2C)cc1,-18.2,–
CCc1ccc(S(=O)(=O)Nc2ccc(C)c(NS(C)(=O)=O)c2)cc1,-1.78,–
COc1ccc(CCNC(=O)CN2CCC(n3nnc4cc(F)ccc43)CC2)cc1OC,-21.5,–
CN1CCN(c2ncncc2-c2ccc(C(=O)N(C)C)cc2)CC1,2.5,–
Cc1cc(C)cc(OCC(=O)Nc2c(C(=O)c3ccccc3)oc3ccccc23)c1,3.8,–
COc1ccc([C@H]2N[C@]3(CCCN(Cc4ccco4)C3=O)[C@H]3C(=O)N(C)C(=O)[C@@H]23)cc1,-28.7,–
Cc1nn(C)cc1C(=O)Nc1ccccc1Br,1.55,–
O=C(O)C(O)[C@@](O)(Cc1ccc(O)cc1)C(=O)O (some centres not stated),-5.46,–
COc1ccc(C)cc1NC(=S)Nc1ccccc1SC,4.85,–
CC(=O)O[C@H]1CC[C@@]2(C)[C@@H](CC[C@@H]3[C@@H]2CC[C@]2(C)[C@@H](C(C)(C)O)C[C@@H]32)C1,-13.8,–
CC1CCN(C(=O)/C(=C\c2ccccc2)NC(=O)c2ccccc2)CC1,–,inactive
Cc1noc(NS(=O)(=O)c2ccc(NC(=O)c3oc4ccc(F)cc4c3C)cc2)c1C,7.6,–
COC(=O)c1ccccc1NC(=O)CN(Cc1ccc(Cl)cc1)S(C)(=O)=O,-8.64,–
COCc1nnc(NC(=O)c2ccc3c(c2)OCO3)s1,-3.94,–
CC1(C(=O)O)CCN1C(=O)/C=C/c1ccccc1 (configuration not stated),-14.2,–
CC(OC(=O)c1ccc(NS(=O)(=O)c2ccc3[nH]c(=O)[nH]c3c2)cc1)C(=O)Nc1cccc(Cl)c1Cl (configuration not stated),3.55,–
O=C(CSc1ncn[nH]1)Nc1ccc(Br)cc1Br,-4.44,–
CC(C)CCNC(=O)C1CCC(CNc2c(N3CCC(C)CC3)c(=O)c2=O)CC1 (configuration not stated),4.09,–

Compound,"activity change, negative = growth inhibition [%]",Potency
CCOC(=O)CSc1nccc(N(C)C)c1C#N,1.31,–
O=C(CCc1ccccc1)Nc1nn[nH]n1,-2.74,–
O=C(CSc1nc2ccccc2s1)Nc1ccc(C(=O)O)cc1,22,–
COc1ccc(NC(=O)c2cc(=O)[nH]c3ccccc23)cc1S(=O)(=O)N1CCOCC1,8.13,–
CCCSC(=S)NC1CCS(=O)(=O)C1 (configuration not stated),–,20.6 µM (active)
CN(CC(=O)NC1CCCCC1)S(=O)(=O)c1cccc2cccnc12,-25.1,–
Cc1ccc2c(c1)C1CN(C)CCC1N2C(=S)Nc1ccc(Cl)cc1Cl (configuration not stated),0.632,–
COc1ccc(/C=N/N(C)C2=NS(=O)(=O)c3ccccc32)cc1OC,-4.78,–
O=C(NCc1ccccc1Cl)C1CCCO1 (configuration not stated),7.89,–
CCN(CC)C(=O)C(=O)c1cn(CC(=O)NCc2ccc3c(c2)OCO3)c2ccccc12,-6.26,–
CN(Cc1ccccc1)C(=O)[C@@H]1CCCN1C(=O)[C@@H]1CCCN1C(=O)c1c(F)cccc1F,-18.5,–
Cc1cccc2[nH]c(CN(C)C(=O)C3CCC(=O)N(CCc4ccccc4)C3)nc12 (configuration not stated),-10.5,–
O=C(Nc1ccc(Cl)cc1)c1csc([C@@H]2O[C@H](CO)[C@H](O)[C@H](O)[C@H]2O)n1,-0.432,–
CCn1c(C(C)C)n[nH]c1=S,-7.52,–
O=[N+]([O-])c1ccc(/C=C/c2ccc3cccnc3c2)cc1,–,10 µM (active)
Cc1ccc(SCCC(=O)NCc2ccccn2)cc1,4.23,–
COc1ccc(CCNC(=O)C(=O)NCC2OCCN2S(=O)(=O)c2ccc(F)cc2)cc1OC (configuration not stated),-16.9,–
C#CCNC(=O)C[C@@H]1C[C@@]2(C(=O)OCC)CCCC=C2N(Cc2ccco2)C1=O,-22,–
CCCC(C)n1[nH]c(=O)c2c(C)cc(C)nc21 (configuration not stated),-19.9,–
CCc1cc(=O)oc2cc(C)cc(OCC(=O)N3CCC[C@@H]3C(=O)O)c12,-3.49,–
C=CCOc1ccc(C2/C(=C(\O)c3c(C)[nH]c(C(=O)OC)c3C)C(=O)C(=O)N2CCN(C)C)cc1 (configuration not stated),13.3,–
COC(=O)C1(C)NC(c2ccc(C)cc2)C2C(=O)N(c3ccc(F)cc3)C(=O)C21 (configuration not stated),5.47,–
CC(Sc1nc2ccccc2c(=O)n1Cc1ccco1)C(=O)c1ccccc1 (configuration not stated),-5.11,–
CC1CCCCC1NC(=O)Cn1c(=O)cnc2ccccc21 (configuration not stated),-4.01,–
O=C(COc1ccc(Cl)cc1)Nc1ccc2oc(=O)ccc2c1,-12.1,–
COc1ccccc1C(=O)NC(CCSC)C(=O)N1CCN(C/C=C/c2ccccc2)CC1 (configuration not stated),–,20.6 µM (active)

Compound,"activity change, negative = growth inhibition [%]",Potency
Cn1c(CSCC(=O)Nc2ccccc2)nnc1SCc1ccccc1,-16.4,–
N#Cc1c2c(c(-c3ccccc3)[nH]c1=O)CCCC2,-23.7,–
CCn1c(SCC(=O)Nc2ccc(Br)cc2)nc2sc3c(c2c1=O)CCN(C)C3,-1.28,–
Cc1nn(CC(=O)N2CCCCC2)c(=O)c2nn(-c3ccccc3)c(C)c12,40.7,–
CCCCN(C)CCCNC(=O)c1cc(-c2cccs2)nc2ccccc12,–,29.1 µM (active)
Cc1cc(C)cc(NC(=O)c2cccc(NC(=O)C3C4CC5OC(=O)C3C5C4)c2)c1 (configuration not stated),0.379,–
COc1cccc(-c2cnc(C(O)c3ccccc3OC)[nH]2)c1 (configuration not stated),-18.7,–
CCCN(CC(=O)Nc1ccccc1C)C(=O)c1ccc2[nH]c3c(c2c1)CC(C)CC3 (configuration not stated),–,20.6 µM (active)
CSCCC(NC(=O)c1cc([N+](=O)[O-])cc([N+](=O)[O-])c1)c1nc2ccccc2[nH]1 (configuration not stated),–,16.4 µM (active)
C[C@H](CO)N1C[C@H](C)[C@@H](CN(C)S(=O)(=O)c2ccc(Oc3ccccc3)cc2)OCc2cn(nn2)CCCC1=O,-20.9,–
CN1CCN(c2ccncc2S(=O)(=O)N2CCCC2)CC1,16.7,–
CCN(CC)c1nc(C#N)nc(OC)n1,-20.1,–
O=C1NC[C@@H](c2ccccc2)OC(=O)[C@H](Cc2ccc(F)cc2)CC/C=C/C[C@H]1CC(=O)N(CCO)Cc1ccccc1,–,14.6 µM (active)
Cc1c(NC(=O)c2cc(=O)c3ccccc3o2)c(=O)n(-c2ccccc2)n1C,0.865,–
Cc1ccc(N2CC(C(=O)Nc3ccc(N(C)C)cc3)CC2=O)cc1Cl (configuration not stated),-9.28,–
Cc1ccc(NC(=O)C2CCCN2C(=O)OCc2ccccc2)cc1C (configuration not stated),-15.4,–
c1ccc(-c2cnc(CN3CCN(c4ccccc4)CC3)o2)cc1,-4.06,–
CSc1nc(-c2ccccc2)nc(C(Cl)Cl)n1,–,2.31 µM (active)
Cc1cc(NS(=O)(=O)c2ccc(NC(=O)c3ccccc3C)cc2)nc(C)n1,6.45,–
COC(=O)COc1ccc(S(=O)(=O)Nc2ccc(NC(C)=O)cc2)cc1,-4.63,–
CN(C)c1ccc(NC(=O)CSc2n[nH]c(-c3ccco3)n2)cc1,-11.6,–
CC1CCC2(CC1)NC(=O)N(CC(=O)c1ccc3c(c1)OCO3)C2=O (configuration not stated),-1.18,–
CC1=C(C(N)=O)C(c2sccc2C)n2nnnc2N1 (configuration not stated),-5.04,–
O=C(CN1CCN(C(=O)c2cccc(F)c2)CC1)Nc1ccccc1F,14.6,–
